Z-score data for 16 compounds are collected here from PubChem BioAssay.

SMILES strings stand for the structures. The source made the active and inactive calls.

The nature of experiment [1]: compound effects on lung adenocarcinoma cell viability – A549, calcein-AM fluorescence, 48 h, basal, profiling panel (AID 1162). Conditions: higher = more signal.
Experiment [2] is described as follows: compound effects on differentiated 3T3-L1 adipocyte viability – cell-based, 3T3-L1 adipocytes, calcein-AM fluorescence, 48 h, basal, profiling panel (AID 1163). Conditions: 3T3-L1 adipocytes viability, higher = more signal.
A short description of experiment [3]: compound effects on hepatocellular carcinoma cell viability – HepG2, calcein-AM fluorescence, 48 h, basal, profiling panel (AID 1164). Particulars: higher = more signal.
Experiment [4] in a line: compound effects on multiple myeloma cell viability – MM1S, calcein-AM fluorescence, 48 h, basal, profiling panel (AID 1165).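 Further: viability of MM1S multiple myeloma cells under basal unstimulated conditions.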 Particulars: higher = more signal.
A short description of experiment [5]: calcein-AM signal in unstimulated myeloma cells – cell-based, calcein-AM fluorescence, 48 h, PK04 Diversity Set, profiling panel (AID 1166).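 Further: cells grown under basal conditions without added stimulus.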 Conditions: RPMI8226 myeloma viability, higher = more signal.
The nature of experiment [6]: JC-1 mitochondrial signal, unstimulated HepG2 cells – cell-based, JC-1 fluorescence, 24 h, 100 nL compound, profiling panel (AID 1167). Conditions: HepG2 mitochondrial potential, higher = more signal.
A short description of experiment [7]: JC-1 mitochondrial signal, unstimulated adipocytes – cell-based, JC-1 fluorescence, 3T3-L1 adipocytes, 24 h, 100 nL compound, profiling panel (AID 1168). Conditions: JC-1 mitochondrial fluorescence, higher = more signal, called active from +8 up or from −8 down.
Experiment [8] is described as follows: JC-1 mitochondrial signal, unstimulated myeloma cells – cell-based, JC-1 fluorescence, RPMI8226, 24 h, 100 nL compound, profiling panel (AID 1169). Conditions: JC-1 mitochondrial potential fluorescence, higher = more signal.
Experiment [9] is described as follows: JC-1 mitochondrial signal, unstimulated MM1S myeloma – cell-based, JC-1 fluorescence, 24 h, 100 nL compound, profiling panel (AID 1170). Conditions: MM1S mitochondrial potential, higher = more signal.
Experiment [10] is described as follows: resazurin metabolic signal in A549 cells – cell-based, resazurin fluorescence, 24 h, PK04 Diversity Set, profiling panel (AID 1171). Conditions: A549 viability, higher = more signal, called active from +8 up or from −8 down.
Further: test concentration not given here.

Turning to `CCCCCCC#C[Si](O[C@H](c1ccccc1)c1cn(Cc2cccc(Cl)c2)nn1)(C(C)C)C(C)C`, the z-score is 1.11 in experiment [1]; -0.896 in experiment [2]; 0.761 in [3]; 0.481 in [4]; -0.695 in [5]; 3.44 in [6]. Also, the z-score was 0.169 (inactive) in [7], -0.149 in experiment [8], -1.06 in experiment [9] and 2.58 (inactive) in experiment [10].
In the case of `CC(C)CNC(=O)[C@@]1(C)c2ccccc2C(=O)N(Cc2ccccc2)[C@H]1c1ccc(CO)cc1`, the z-score in experiment [1] is -0.151; in [2], -0.751; in experiment [3] it was -0.323; in [4], -0.408; in [5] it was 0.0402; in experiment [6] it was 0.164. Besides, the z-score was -0.491 (inactive) in experiment [7], 0.0136 in experiment [8], -0.216 in [9] and 0.407 (inactive) in experiment [10].
On to `C[N+](C)(C)CCCC[C@@H]1NC(=O)[C@@H]2C[C@H](C(=O)O)[C@H](c3cccc(OCCO)c3)N2C1=O`, for which the z-score in experiment [1] was 1.58; in [2], 0.185; in experiment [3] it was 0.403; in experiment [4] it was 0.305; in experiment [5] it was 0.367; in [6] it was 2.43. The z-score in experiment [7] was 0.204 (inactive); in [8], 0.423; in experiment [9], 0.17; in experiment [10], 1.13 (inactive).
With `COCCOC(=O)N1C(=O)[C@@]2(c3ccccc31)[C@H](c1ccc(OCCO)cc1)N1[C@H](c3ccccc3)[C@H](c3ccccc3)OC(=O)[C@H]1[C@@H]2C(=O)NC[C@H](O)c1ccccc1`, the z-score in [1] was -0.332; in experiment [2], 0.754; in experiment [3] it was 0.349; in [4] it was -0.991; in [5], -2.39; in experiment [6], -0.32. For the same compound, the z-score is 0.988 (inactive) in experiment [7], 0.199 in experiment [8], -0.864 in experiment [9] and -1.16 (inactive) in experiment [10].
As for `O=C1O[C@H](c2ccccc2)[C@H](c2ccccc2)N2[C@H]1[C@@H](C(=O)N1CCN(c3ncccn3)CC1)[C@]1(C(=O)Nc3ccc(C#CCCO)cc31)[C@H]2c1ccc(OCCO)cc1`, the z-score was -0.696 in experiment [1]; 0.404 in experiment [2]; -0.53 in experiment [3]; -1.04 in experiment [4]; -0.284 in experiment [5]; -0.838 in [6]. The z-score in experiment [7] is 0.717 (inactive); in experiment [8] it was -0.883; in [9], -0.386; in experiment [10], 0.978 (inactive).
Turning to `O=C1NC(=O)C2C1C=CC(C(O)c1ccc3c(c1)OCO3)N2Nc1ccc(Cl)cc1Cl` (stereo not given), the z-score was -0.713 in experiment [1]; -0.638 in experiment [2]; -1.22 in experiment [3]; -2.41 in [4]; -1.99 in experiment [5]; -2.87 in experiment [6]. The z-score in experiment [7] was -0.748 (inactive); in [8], -0.103; in experiment [9] it was -0.339; in experiment [10], -0.233 (inactive).
Turning to `C=CCNC(=O)[C@H]1[C@@H]2C(=O)O[C@@H](c3ccccc3)[C@@H](c3ccccc3)N2[C@@H](c2ccc(O)cc2)[C@]12C(=O)N(C(=O)OCCOC)c1ccc(C#CC3(O)CCCCCC3)cc12`, the z-score in [1] was 0.904; in [2], 0.76; in experiment [3] it was 2.26; in experiment [4], -1.2; in experiment [5] it was -3.53; in experiment [6], -1.84. For the same compound, the z-score in experiment [7] was 0.509 (inactive); in experiment [8], -0.713; in [9] it was -0.808; in experiment [10], -0.316 (inactive).
In the case of `CCCc1cc2c(n1Cc1ccc(OC)cc1)C(C)C1CN(C(=O)c3ccccc3)C(C)(C(=O)OC)C21` (stereo not given), the z-score was -0.923 in experiment [1]; 0.431 in experiment [2]; -0.815 in experiment [3]; -2.74 in [4]; -4.66 in [5]; 2.08 in experiment [6]. The z-score in experiment [7] is -1.82 (inactive); in experiment [8], -0.157; in [9], -1.61; in experiment [10] it was -0.535 (inactive).
Regarding `CC(C)CCC[C@@H](C)[C@H]1CC[C@@]2(C)C3=C(CC[C@]12C)[C@@]1(C)CC[C@H](OC(=O)C(C)(C)C)C(C)(C)C1CC3` (stereo not given in full), the z-score in experiment [1] is 2.49; in experiment [2], 1.66; in experiment [3] it was 1.12; in [4] it was 0.933; in experiment [5], -0.129; in experiment [6] it was 1.15. In addition, the z-score is 0.39 (inactive) in [7], 0.363 in experiment [8], -1.44 in [9] and 0.221 (inactive) in experiment [10].
For `[N-]=[N+]=NCc1ccccc1[C@H]1OC(c2ccc(OCCCO)cc2)=N[C@@]1(Cc1ccccc1)C(N)=O`, the z-score in experiment [1] was 0.267; in experiment [2], 0.514; in experiment [3], 1.63; in [4], -0.0987; in [5] it was 0.317; in experiment [6] it was 1.19. Also, the z-score was 0.593 (inactive) in experiment [7], -0.418 in experiment [8], -1.01 in experiment [9] and 1.16 (inactive) in experiment [10].
With `COCCOC(=O)N1C(=O)[C@@]2(c3cc(C#Cc4ccc(OC)cc4)ccc31)[C@H](C(=O)N1CCc3cc(OC)c(OC)cc3C1)[C@H]1C(=O)O[C@H](c3ccccc3)[C@H](c3ccccc3)N1[C@@H]2c1ccc(O)cc1`, the z-score in experiment [1] was -0.0326; in [2], 0.376; in experiment [3], 0.97; in [4], 0.175; in experiment [5], -0.393; in [6], -0.177. Besides, the z-score in experiment [7] was 0.302 (inactive); in experiment [8], -0.185; in experiment [9], 0.516; in experiment [10], 0.361 (inactive).
As for `NC(=O)NCC#Cc1ccc2c(c1)[C@]1(C(=O)N2)[C@H](c2ccc(O)cc2)N2[C@H](c3ccccc3)[C@H](c3ccccc3)OC(=O)[C@H]2[C@@H]1C(=O)NC[C@H](O)c1ccccc1`, the z-score was 0.544 in experiment [1]; 0.192 in experiment [2]; -0.0875 in experiment [3]; -0.106 in [4]; 0.0231 in experiment [5]; 0.163 in experiment [6]. Also, the z-score is -0.0491 (inactive) in [7], -0.888 in [8], 0.481 in experiment [9] and 0.716 (inactive) in [10].
In the case of `CC(=O)NCCCC[C@@H]1NC(=O)[C@H]2C[C@@H](C(=O)NCCCCCN)[C@@H](c3cccc(OCCO)c3)N2C1=O`, the z-score in experiment [1] was -0.0064; in [2] it was 0.352; in experiment [3] it was 0.491; in [4], 0.701; in experiment [5], 0.948; in [6], 0.0469. In addition, the z-score in experiment [7] is 0.408 (inactive); in experiment [8], -0.38; in [9] it was 0.155; in experiment [10], 1.1 (inactive).
`O=C1O[C@H](c2ccccc2)[C@H](c2ccccc2)N2[C@H]1[C@@H](C(=O)N1CCCCCCC1)[C@]1(C(=O)Nc3ccc(C#CCCO)cc31)[C@H]2c1ccc(OCCO)cc1`: the z-score was -0.84 in [1]; 0.162 in experiment [2]; 0.409 in [3]; -0.276 in [4]; -0.105 in [5]; -0.0749 in experiment [6]. Also, the z-score in experiment [7] was -0.962 (inactive); in experiment [8] it was -0.737; in [9], -0.919; in experiment [10], 1.93 (inactive).
For `COc1ccc(CCNC(=O)[C@@H]2c3ccccc3C(=O)N(Cc3ccccc3C(F)(F)F)[C@H]2c2ccc(CO)cc2)cc1`, the z-score in [1] was 0.0059; in experiment [2], -0.513; in experiment [3] it was 0.106; in [4], -0.601; in [5], -0.0978; in experiment [6], 1.2. In addition, the z-score in experiment [7] is 0.996 (inactive); in [8], -0.667; in experiment [9], 0.00958; in experiment [10], 2.22 (inactive).
`O=C1OCC=C[C@H]2OC34C=CCN(CCN5CCOCC5)C(=O)[C@H]3N(CCCCCO)C(=O)[C@@H]4[C@@H]12` (stereo not given in full): the z-score is 0.348 in experiment [1]; 0.277 in experiment [2]; -0.36 in experiment [3]; 0.148 in experiment [4]; 0.182 in experiment [5]; -0.539 in experiment [6]. Moreover, the z-score was 0.379 (inactive) in experiment [7], 0.205 in experiment [8], 0.802 in experiment [9] and -0.536 (inactive) in experiment [10].
